An excerpt weighted towards active compounds, which were near 4.7% of everything screened.
HSF1 inhib: HSF1 inhibition | activity change, negative = inhibition, % at 7.5 µM (by protocol) | NIH3T3-HGL HSE-luciferase, MG132-induced, luminescence 8 h; stronger effect = lower value | 300,000 tested, 0.77% active;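 active = more than half of replicate wells show activity change below -50%, luminescence cut by over half; inconclusive = some wells, but at most half, below -50%; inactive = no replicate well below -50%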;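 note: luciferase reports HSF-1 transcriptional activity via heat shock element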
TROY signal inh: TROY signaling inhibition. Q293 LMP1-TROYcd NF-kB luciferase reporter, 4 h. inhibition, % at 10 µM. 360,000 tested, 0.98% active. AID 1347056;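 active = compounds whose plate-normalised and pattern-corrected inhibition of the luciferase reporter signal at the single screening dose is 50% or more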
HSP90 inh: HSP90 refolding inhibition in rabbit reticulocyte lysate | luciferase refolding luminescence, 3 h | AID 1789 | inhibition, % at 5.6 µM | 290,000 tested, 0.91% active;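 active = inhibition above the screen-wide mean plus 3 SD, computed separately per campaign, cut at about 16% in these data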;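 note: inhibitors lower the luminescence because luciferase stays unfolded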
HSF-1 act: increases HSF-1 driven luciferase reporter signal; 300,000 tested, 1.7% active; activation, % at 9 µM; NIH3T3-HGL HSF-1 luciferase reporter, MG132, 8 h; 100% = twice DMSO control signal;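 active = mean replicate activation of at least 50% with a set share of replicates each reaching 50%; inconclusive = only one of those two conditions met; inactive = mean below 50% and too few replicates reaching it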
TWEAK Fn14 block: blocks TWEAK-Fn14 interaction in a reporter cell assay; TWEAK-stimulated Fn14 reporter cells, luciferase luminescence, 8 h; inhibition, % at 10 µM; 360,000 tested, 2% active; in the data active = inhibition above about 50%
EBV LMP1 NFkB: reduces LMP1-driven NF-kappaB luciferase signal. inhibition, % at 12.5 µM. 350,000 tested, 0.69% active. AID 504558. LMP1-induced NF-kappaB luciferase reporter cells, luminescence; in the data active = inhibition above about 41%; inconclusive = no clear call, values can overlap the other calls
Large screens that a line does not name were inactive.

CCOC(=O)N1CCN(c2ncnc3c2[nH]c2ccc(OC)cc23)CC1	none
Cc1ccccc1NC(=S)N(Cc1cccnc1)Cc1ccco1	TWEAK Fn14 block 60
CN(C)C(=O)c1cccc(-c2cnc3c(NC=O)cc(-c4ccc(N(C)C)cc4)cn23)c1	none (no result: HSF1 inhib, HSP90 inh, HSF-1 act, EBV LMP1 NFkB)
CCN(CC(=O)Nc1ccc(NC(C)=O)cc1)C(=O)c1ccc(COc2ccc(C(C)(C)C)cc2)cc1	TWEAK Fn14 block 53 (no result: HSF1 inhib, HSP90 inh, HSF-1 act)
CN(CC(=O)NCCCN1CCOCC1)S(=O)(=O)c1ccc(Br)cc1	TWEAK Fn14 block 63 (no result: TROY signal inh)
CNC(=O)c1c(O)c2cccc3c2n(c1=O)CC3	TWEAK Fn14 block 53.1 (no result: TROY signal inh)
Nc1ccc(C(=O)c2cccs2)cn1	none
Cc1nc(NC(=O)CC(C)C)sc1-c1csc(Nc2ccc(Cl)cc2)n1	none
CCc1nnc(NC(=O)c2ccc(OCc3c(C)noc3C)c(OC)c2)s1	none
COc1ccc(CN2CC(C(=O)N3CCOCC3)CC2=O)cc1 (stereo not given)	none
Cc1nc2scc(-c3ccc(Cl)cc3)c2c(=O)n1N	HSF-1 act 94
Cc1cccc(C(=O)N2CCCC(c3nc(-c4ccc(C)o4)no3)C2)c1 (stereo not given)	HSF-1 act 61
ON=C1c2ccccc2-c2cc(Br)ccc21	TWEAK Fn14 block 71 (no result: HSF1 inhib, HSP90 inh, HSF-1 act)
Oc1sc(C=Nc2ccccc2)c2ccccc12	none
CN(C)CC(C(=O)c1ccccc1)c1ccccc1 (stereo not given)	TWEAK Fn14 block 79, EBV LMP1 NFkB 78
C/C(=N\OC(=O)Nc1ccc(Cl)cc1)c1ccc(F)c(F)c1	none
CCOC(=O)CC1(C)c2nc(NC(C)=O)sc2Cc2sc(NC(C)=O)nc21	none (no result: HSF1 inhib, HSP90 inh, HSF-1 act, EBV LMP1 NFkB)
O=[N+]([O-])c1ccc(C2CC(c3ccccc3)=Nc3ccccc3S2)cc1 (stereo not given)	none
COC(=O)[C@]12CCCCC=C1N(Cc1ccc(Cl)cc1Cl)C(=O)[C@H](CC(=O)N1CCCC1)C2	none (no result: HSF1 inhib, HSP90 inh, HSF-1 act, EBV LMP1 NFkB)
COc1ccc(S(=O)(=O)N2CCC[C@H]2C(=O)N2CCC[C@H]2C(=O)N(C)Cc2ccccc2)cc1C	none (no result: HSF1 inhib, HSP90 inh, HSF-1 act, EBV LMP1 NFkB)
COc1cc(C(=O)O/N=C(\N)c2cccc([N+](=O)[O-])c2)cc(OC)c1OC	TWEAK Fn14 block 61.9
Cc1ccc(C(=O)COC(=O)c2ccc(O)cc2)cc1	HSF-1 act 122
CCn1ncc(/C=C/C(=O)c2ccccc2)c1C	HSF-1 act 52.9, TWEAK Fn14 block 53.0
COC(=O)c1ccc2c(c1O)C(=O)c1ccccc1C2=O	HSF-1 act 99.5
Nc1nc(N=Nc2ccc(O)cc2)cc(=O)[nH]1	none (no result: HSF1 inhib, HSP90 inh, HSF-1 act)
COc1cc(C(=O)Nc2cccc(C)n2)ccc1OCC(=O)N1CCOCC1	none (no result: HSF1 inhib, HSP90 inh, HSF-1 act)
Cc1ccccc1S(=O)(=O)NC(=O)C1(C)CCN1C(=O)CCc1ccc(Cl)cc1Cl (stereo not given)	none (no result: HSF1 inhib, HSP90 inh, HSF-1 act, EBV LMP1 NFkB)
CC1CN(C(=O)c2cc(S(=O)(=O)N(C)c3ccc(F)cc3)ccc2Cl)CC(C)O1 (stereo not given)	HSF1 inhib -71
CCOC(=O)c1sc(NC(=O)CSc2n[nH]c(-c3ccc(Cl)cc3Cl)n2)c(C#N)c1C	TROY signal inh 63.4
CNC(=S)Nc1ccc(Br)cc1	TROY signal inh 61
CCOC(=O)c1c(C)[nH]c(C2=NNC(=Nc3ccccc3)SC2)c1C	none
Cc1cnc(C2OCCO2)c2cccc([N+](=O)[O-])c12	none (no result: HSF1 inhib, HSP90 inh, HSF-1 act)
COc1ccc(CC(=O)N/N=C/c2cccnc2)cc1OC	none
COC(=O)c1cccc2c1-c1ccccc1/C2=N/O	TROY signal inh 56.1, TWEAK Fn14 block 82.9, EBV LMP1 NFkB 43.8
O=c1c(Cl)c(Cl)cnn1Cc1nnc(-c2ccccc2Br)o1	HSF1 inhib inconclusive, TROY signal inh 64, TWEAK Fn14 block 92
COC(=O)Nc1ccc(SCC(=O)c2ccc(Cl)cc2)cc1	HSF-1 act 107
COc1ccc(CN2C[C@@H](CO)O[C@@H](n3cnc4c(NCCO)ncnc43)C2)cc1	none (no result: HSF1 inhib, HSP90 inh, HSF-1 act, EBV LMP1 NFkB)
O=C(CCCCCn1c(=S)[nH]c2cc3c(cc2c1=O)OCO3)N1CCN(C(=O)c2ccco2)CC1	HSF1 inhib -67
Cc1ccc(-c2csc(NC(=O)CSc3nc4ccccc4[nH]3)n2)cc1	TROY signal inh 57, TWEAK Fn14 block 72
COc1ccc([C@H]2C[C@@H](O)[C@H](n3cc(C4CC4)nn3)CN2C(=O)c2cccs2)cc1	none (no result: HSF1 inhib, HSP90 inh, HSF-1 act)
O=C(N/N=C/c1cc2c3c(c1O)CCCN3CCC2)c1ccccc1O	EBV LMP1 NFkB 65.4
COc1ccc(-c2csc(NC(=O)c3ccc(OCC(=O)N4CCOCC4)c(OC)c3)n2)cc1OC	TROY signal inh 71, TWEAK Fn14 block 81
COc1ccc(/C=C2/SC(=S)N(CCCC(=O)Nc3ccccc3C(=O)O)C2=O)cc1	TROY signal inh 75
CCCCN(Cc1cc2cc(OC)ccc2[nH]c1=O)C(=O)c1ccco1	HSF-1 act 77
O=c1cc(-c2ccccc2)oc2cccc(O)c12	none (no result: HSF1 inhib, HSP90 inh, HSF-1 act)
Cc1cc(OCCn2cnc3ccccc3c2=O)ccc1[N+](=O)[O-]	none
O=C(NC1CC1)c1cc(-c2ccc(Br)cc2)nc2ccccc12	EBV LMP1 NFkB 42 (no result: HSF1 inhib, HSP90 inh, HSF-1 act)
O=C1NC(=O)C2(N1)C(=O)c1cccc3cccc2c13 (stereo not given)	none (no result: HSF1 inhib, HSP90 inh, HSF-1 act)
Cc1ccc([N+](=O)[O-])cc1N(CC(=O)Nc1ccc(S(=O)(=O)Nc2cccc(C(F)(F)F)c2)cc1)S(C)(=O)=O	TROY signal inh 70, TWEAK Fn14 block 85
CC(=O)Nc1cccc(-c2cc(NC(C)=O)c3ncc(-c4ccc(F)cc4)n3c2)c1	TROY signal inh 91, TWEAK Fn14 block 100 (no result: HSF1 inhib, HSP90 inh, HSF-1 act, EBV LMP1 NFkB)
COC(=O)c1cnc(NC(=O)C2(C)CCN2C(=O)C(C)C)s1 (stereo not given)	none (no result: HSF1 inhib, HSP90 inh, HSF-1 act, EBV LMP1 NFkB)
C=CCn1c(SCc2csc(C)n2)nc2sc3c(c2c1=O)CCCCC3	none
COCCNc1nc(Oc2cncc(Cl)c2)c2sccc2n1	TWEAK Fn14 block 50.0 (no result: HSF1 inhib, HSP90 inh, HSF-1 act, EBV LMP1 NFkB)
Nc1nc2nn(-c3ccccc3)nc2c(=O)[nH]1	HSF-1 act 55
COc1cc(/C=C2/CCc3ccccc3C2=O)cc(OC)c1OC	HSF-1 act 72.6
COc1ccc(CN2CCNC(=O)C2CC(=O)O)cc1OC (stereo not given)	none
CCOCCCNc1ncnc2c1[nH]c1ccccc12	none (no result: TROY signal inh)
CCCC(=O)NC(c1ccc(N(C)C)cc1)c1ccc2cccnc2c1O (stereo not given)	HSF-1 act inconclusive, EBV LMP1 NFkB 47
CC(=O)Nc1ccc(C2=NN(CC#N)C(=O)SC2)cc1	none
O=c1cc(CSc2ccc(Cl)cc2)nc(-c2ccccn2)[nH]1	HSF-1 act 136, TWEAK Fn14 block 106

From PubChem BioAssay
